# Measurements: PubChem BioAssay AID2278 (National Center for Advancing Translational Sciences (NCATS), 2010)
# Records with an inconclusive call do not appear. The source made the active and inactive calls. The call rests on the fitted dose curve; in most records, active means well fitted curve in the direction sought with a large enough effect; inconclusive means small, poorly fitted or top-dose-only effect, or another doubt; inactive means no such curve, though single readings can be large or run the other way.
# Target: Group 10 secretory phospholipase A2 (Mus musculus) (UniProt Q9QXX3)
# Sequence (Q9QXX3 whole entry, looked up): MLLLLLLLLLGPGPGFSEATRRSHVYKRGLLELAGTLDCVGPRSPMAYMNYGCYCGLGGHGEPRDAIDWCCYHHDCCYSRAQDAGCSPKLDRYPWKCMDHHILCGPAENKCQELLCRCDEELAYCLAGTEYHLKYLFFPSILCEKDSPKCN
# Experiment: Secondary Assay for Inhibitors of Ubiquitin-specific Protease USP2a: PLA2 Counterscreen
# Conditions: purified murine PLA2, NBD C6-HPC fluorescence; series mostly up to 57.5 µM
# Description: NIH Molecular Libraries Screening Centers Network [MLSCN] NIH Chemical Genomics Center [NCGC] MLSCN Grant: XO1-MH079852-01 PI Name: Nicholson, Ben. Progenra Inc, Malvern, PA NCGC Assay Overview: Homeostasis of cellular proteins is maintained through a combination of synthesis and degradation. The pathway that accounts for the majority of protein degradation is the ubiquitin-proteasomal pathway. Ubiquitin (Ub) is highly conserved in all cells and the generation of a multi-Ub chain typically targets proteins for degradation by the proteasome. However, ubiquitination is highly reversible and dynamic. Deubiquitination, the reverse process, is catalyzed through the action of enzymes referred to as isopeptidases or deubiquitinating enzymes (DUBs). […]
# NCGC Assay Protocol Summary: The assay buffer, prepared fresh at the day of the assay, contains 20mM Tris-HCl pH 8.0, 2mM CaCl2, 2mM beta-mercaptoethanol, 0.1% DMSO. […] Plates were read immediately on an Envision (Perkin Elmer) plate reader using wavelengths of Ex 460nm /Em 535nm. Then, the assay plates were incubated for 2.5 hours and read again on the Envision using the same settings. […] Concentration-response curves were fitted to the normalized data and the concentration-response curves were then classified based on curve quality (r2), response magnitude and degree of measured activity. The time zero reading was used to flag fluorescence artifacts. […]
row,SMILES,outcome
1,CC1=NCCc2c1[nH]c1cc(O)ccc21,inactive
2,Cc1ccc2scc(N3CCN(C)CC3)c(=O)c2c1,inactive
